Activity calls are given as the source filed them. How the calls were made is not given here.

The assay in a line: antiviral protection of cells from WNV – synthesized analogs, SAR follow-up (AID 2238). Particulars: West Nile virus CPE inhibition in cells; max CPE inhibition: measured here: maximum CPE inhibition observed, at 40 µM, stronger effect = higher value unless noted; series mostly up to 40 µM.
`CCOC(=O)C1(Cc2ccccc2C(F)(F)F)CCN(C2CCN(C(C)C)CC2)CC1` showed a max CPE inhibition of 59.8%.
Take `O=c1c2c(F)cccc2nc2n1CCC2`: the max CPE inhibition was found to be 1.51% and the compound was called inactive.
`COc1ccc(-c2csc(N(CCCN(C)C)C(=O)c3ccccc3F)n2)cc1`: the compound was called inactive and the max CPE inhibition was 3.61% [measured here: maximum CPE inhibition observed, at 80 µM, stronger effect = higher value].
With `COc1ccc(-c2csc(NC(=O)c3ccccc3Cl)n2)cc1`, the max CPE inhibition worked out at 1.74% and the compound was classed as inactive.
On to `CN(C)CCCNC(=S)N1CCN(c2nc(-c3ccccc3)cs2)CC1`, for which the max CPE inhibition was 55.7% [measured here: maximum CPE inhibition observed, at 20 µM, stronger effect = higher value].
In the case of `O=c1c2cc(I)ccc2nc2n1CCC2`, the max CPE inhibition worked out at 0.68% and the call was inactive.
`CCN(CC)CCCNC(=S)N1CCN(c2nc(-c3ccccc3)cs2)CC1`: the max CPE inhibition is 76% [measured here: maximum CPE inhibition observed, at 20 µM, stronger effect = higher value].
Same read-out and setting: the value for `COc1ccc(-c2csc(N(CCCN(C)C)C(=O)c3ccccc3Cl)n2)cc1` was 69.5%.
